Reference: PubChem BioAssay

Key:
[1] = test system: Botulinum neurotoxin type F light chain protease (Clostridium botulinum); assay: Botulinum neurotoxin type F light chain protease inhibition, multiplex microsphere flow cytometry, validation set (AID 588459); conditions: multiplex microsphere protease substrate cleavage assay, at 10 µM, active compounds read high
[2] = molecular target: Botulinum neurotoxin type A (Clostridium botulinum) (UniProt P0DPI0); assay: BoNT/A light chain protease inhibitors, biochemical, multiplex microsphere flow cytometry, validation set (AID 588460); conditions: at 10 µM, active compounds read high
[3] = molecular target: Lethal factor (Bacillus anthracis) (UniProt P15917); assay: Lethal factor protease inhibitors, Bacillus anthracis, multiplex microsphere cleavage assay, validation set (AID 588461); conditions: flow cytometry, at 10 µM, active compounds read high

Measured: inhibition

COc1ccc(Cc2nc(-c3ccc(Br)cc3)no2)cc1
inactive: [1] -0.7% | [2] -1.6% | [3] -5.8%

CSCCC1NC2(C(=O)Nc3ccc(Cl)cc32)[C@@H]2C(=O)N(C3CCCC3)C(=O)[C@H]12 (stereo not given in full)
inactive: [1] 0.8% | [2] -1.4% | [3] -11.2%

CC(C)=CCC(C)(C)/C=N/NC(N)=O
inactive: [1] 1.8% | [2] 0.6% | [3] 10.3%

CN(Cc1c(C(=O)N(C)Cc2ccccc2)nc2ccccn12)CC1Cc2ccccc2O1 (stereo not given)
inactive: [1] 4.4% | [2] 0.4% | [3] -5.9%

N=C1C(c2ccccc2)=C(O)CN1CCCO
inactive: [1] -2.6% | [2] -1.3% | [3] -5%

O=C(O)C(O)c1ccccc1 (stereo not given)
inactive: [1] 1.5% | [2] -1.4% | [3] 1.3%

Cc1c(CCOC(=O)CC23CC4CC(CC(C)(C4)C2)C3)sc[n+]1Cc1ccc([N+](=O)[O-])cc1
inactive: [1] -3.1% | [2] 1.6% | [3] -4.8%

CO[C@@]1(NC(=O)Cc2cccs2)C(=O)N2C(C(=O)O)=C(COC(N)=O)CS[C@@H]21
inactive: [1] -1.9% | [2] 1.4% | [3] -10%

COCCOC(=O)C1=C(N)OC2=C(C(=O)CCC2)C1c1cccnc1 (stereo not given)
inactive: [1] -3.2% | [2] 0% | [3] -0.9%

CCOC(=O)C1=C(C)NC(C)=C(C(=O)OC)C1c1cccc([N+](=O)[O-])c1 (stereo not given)
inactive: [1] -1.6% | [2] 0.4% | [3] -10%
